PubChem BioAssay AID1159580 (chemical genetic matrix, 2015)
Several values for one entry are separate records, joined by “and”; a condition that tells them apart may be missing. Identical values can stand only once. Screen size: about 5,500 compounds; about 2,000 (36%) were called active. Another 18% or so got no clear call; they are omitted. The list shows a part of the results. A number with no mark means an inactive call. Rule as the data show it: active = normalized growth mostly below about 0.91 (no sharp cut-off); inconclusive = no clear call, values can overlap the other calls; inactive = mostly above about 0.92.

Experiment: chemical genetic growth profiling, strain panel (AID 1159580);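 also: tested at 20 µM; growth read once vehicle control cultures reached saturation at 30 °C; 1 = growth at the plate median or of vehicle wells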
Details: S. cerevisiae deletion strains, growth OD

CCN(CCCc1ccccc1)CCCc1ccccc1
normalized growth (locus YAL021C, strain ccr4, stronger effect = lower value): 0.915 | normalized growth (locus YAL026C, strain drs2, stronger effect = lower value): 0.862 (active) | normalized growth (locus YAL030W, strain snc1, stronger effect = lower value): 0.991 | normalized growth (locus YBL061C, strain skt5, stronger effect = lower value): 0.981 | normalized growth (locus YBR009C, strain hhf1, stronger effect = lower value): 1.01 | normalized growth (locus YBR021W, strain FUR4, stronger effect = lower value): 0.977 | normalized growth (locus YBR023C, strain chs3, stronger effect = lower value): 0.96 | normalized growth (locus YBR171W, strain sec66, stronger effect = lower value): 0.97 | normalized growth (locus YBR229C, strain ROT2, stronger effect = lower value): 1 | normalized growth (locus YBR231C, strain swc5, stronger effect = lower value): 0.987 | normalized growth (locus YBR279W, strain paf1, stronger effect = lower value): 0.983 | normalized growth (locus YCL011C, strain gbp2, stronger effect = lower value): 0.966 | normalized growth (locus YCL016C, strain dcc1, stronger effect = lower value): 0.939 | normalized growth (locus YCL029C, strain bik1, stronger effect = lower value): 1.02 | normalized growth (locus YCL061C, strain MRC1, stronger effect = lower value): 0.965 | normalized growth (locus YCL069W, strain vba3, stronger effect = lower value): 0.985 | normalized growth (locus YCR088W, strain abp1, stronger effect = lower value): 0.99 | normalized growth (locus YDL005C, strain med2, stronger effect = lower value): 0.99 | normalized growth (locus YDL035C, strain GPR1, stronger effect = lower value): 0.976 | normalized growth (locus YDL040C, strain nat1, stronger effect = lower value): 0.984 | normalized growth (locus YDL074C, strain BRE1, stronger effect = lower value): 1.01 | normalized growth (locus YDL101C, strain DUN1, stronger effect = lower value): 1.02 | normalized growth (locus YDL134C, strain PPH21, stronger effect = lower value): 0.976 | normalized growth (locus YDL185W, strain tfp1, stronger effect = lower value): 1.03 | normalized growth (locus YDL192W, strain arf1, stronger effect = lower value): 1.02 | normalized growth (locus YDR001C, strain nth1, stronger effect = lower value): 0.985 | normalized growth (locus YDR069C, strain doa4, stronger effect = lower value): 0.974 | normalized growth (locus YDR101C, strain arx1, stronger effect = lower value): 1.03 | normalized growth (locus YDR137W, strain rgp1, stronger effect = lower value): 0.735 (active) | normalized growth (locus YDR150W, strain NUM1, stronger effect = lower value): 1 | normalized growth (locus YDR159W, strain sac3, stronger effect = lower value): 1.01 | normalized growth (locus YDR162C, strain NBP2, stronger effect = lower value): 1.01 | normalized growth (locus YDR195W, strain ref2): 1.02 | normalized growth (locus YDR297W, strain sur2, stronger effect = lower value): 0.99 | normalized growth (locus YDR318W, strain mcm21, stronger effect = lower value): 1.01 | normalized growth (locus YDR334W, strain swr1, stronger effect = lower value): 0.983 | normalized growth (locus YDR335W, strain msn5, stronger effect = lower value): 0.983 | normalized growth (locus YDR388W, stronger effect = lower value): 1.02 | normalized growth (locus YDR392W, strain spt3, stronger effect = lower value): 0.951 | normalized growth (locus YDR502C, strain sam2, stronger effect = lower value): 1.02 | normalized growth (locus YEL003W, strain gim4, stronger effect = lower value): 0.99 | normalized growth (locus YEL037C, strain rad23, stronger effect = lower value): 0.984 | normalized growth (locus YEL061C, strain CIN8 (second series), stronger effect = lower value): 0.988 | normalized growth (locus YEL061C, strain CIN8, stronger effect = lower value): 1 | normalized growth (locus YER015W, strain faa2, stronger effect = lower value): 0.977 | normalized growth (locus YER016W, strain bim1, stronger effect = lower value): 1 | normalized growth (locus YER110C, stronger effect = lower value): 1.04 | normalized growth (locus YER111C, strain swi4, stronger effect = lower value): 0.962 | normalized growth (locus YER155C, strain BEM2 (second series), stronger effect = lower value): 0.99 | normalized growth (locus YER155C, strain BEM2, stronger effect = lower value): 0.999 | normalized growth (locus YER167W, strain BCK2, stronger effect = lower value): 0.975 | normalized growth (locus YFR010W, strain ubp6, stronger effect = lower value): 0.98 | normalized growth (locus YGL078C, strain dbp3, stronger effect = lower value): 1.02 | normalized growth (locus YGL086W, strain mad1, stronger effect = lower value): 1.01 | normalized growth (locus YGL167C, strain pmr1, stronger effect = lower value): 0.983 | normalized growth (locus YGL173C, strain kem1, stronger effect = lower value): 0.979 | normalized growth (locus YGL227W, strain vid30, stronger effect = lower value): 0.994 | normalized growth (locus YGL240W, strain doc1, stronger effect = lower value): 0.971 | normalized growth (locus YGL248W, strain PDE1, stronger effect = lower value): 0.997 | normalized growth (locus YGL253W, strain hxk2, stronger effect = lower value): 0.978 | normalized growth (locus YGR078C, strain PAC10, stronger effect = lower value): 1 | normalized growth (locus YGR135W, strain pre9, stronger effect = lower value): 1.01 | normalized growth (locus YGR252W, strain gcn5, stronger effect = lower value): 0.945 | normalized growth (locus YHR013C, strain ard1, stronger effect = lower value): 0.927 | normalized growth (locus YHR027C, strain rpn1, stronger effect = lower value): 0.978 | normalized growth (locus YHR030C, strain SLT2, stronger effect = lower value): 1 and 1.01 | normalized growth (locus YHR079C, strain IRE1 (second series), stronger effect = lower value): 1.03 | normalized growth (locus YHR079C, strain IRE1, stronger effect = lower value): 1.03 | normalized growth (locus YHR094C, strain hxt1, stronger effect = lower value): 1.03 | normalized growth (locus YHR129C, strain ARP1, stronger effect = lower value): 1 | normalized growth (locus YHR142W, strain chs7, stronger effect = lower value): 0.93 | normalized growth (locus YHR200W, strain rpn10, stronger effect = lower value): 1.02 | normalized growth (locus YIL066C, strain RNR3, stronger effect = lower value): 0.965 | normalized growth (locus YIL073C, strain SPO22, stronger effect = lower value): 0.999 | normalized growth (locus YIL125W, strain kgd1, stronger effect = lower value): 1.03 | normalized growth (locus YIR030C, strain dcg1, stronger effect = lower value): 1.03 | normalized growth (locus YJL092W, strain hpr5, stronger effect = lower value): 0.976 | normalized growth (locus YJL095W, strain BCK1 (second series), stronger effect = lower value): 0.981 | normalized growth (locus YJL095W, strain BCK1, stronger effect = lower value): 1.02 | normalized growth (locus YJL115W, strain asf1, stronger effect = lower value): 0.98 | normalized growth (locus YJL129C, strain trk1, stronger effect = lower value): 0.956 | normalized growth (locus YJL134W, strain LCB3, stronger effect = lower value): 1 | normalized growth (locus YJL154C, strain vps35, stronger effect = lower value): 0.977 | normalized growth (locus YJL164C, strain tpk1, stronger effect = lower value): 0.97 | normalized growth (locus YJL166W, strain qcr8, stronger effect = lower value): 0.93 | normalized growth (locus YJL168C, strain set2, stronger effect = lower value): 1.02 | normalized growth (locus YJL187C, strain SWE1 (second series), stronger effect = lower value): 1.02 | normalized growth (locus YJL187C, strain SWE1, stronger effect = lower value): 0.991 | normalized growth (locus YJR043C, strain POL32, stronger effect = lower value): 0.949 | normalized growth (locus YJR066W, strain TOR1, stronger effect = lower value): 0.985 | normalized growth (locus YKL009W, strain mrt4, stronger effect = lower value): 1.01 | normalized growth (locus YKL068W, stronger effect = lower value): 1.01 | normalized growth (locus YKL085W, strain MDH1 (second series), stronger effect = lower value): 1 | normalized growth (locus YKL085W, strain MDH1, stronger effect = lower value): 1 | normalized growth (locus YKL160W, strain elf1, stronger effect = lower value): 0.935 | normalized growth (locus YKR001C, strain vps1, stronger effect = lower value): 1.02 | normalized growth (locus YKR026C, strain gcn3, stronger effect = lower value): 0.983 | normalized growth (locus YKR091W, strain srl3, stronger effect = lower value): 0.99 | normalized growth (locus YLL001W, strain dnm1, stronger effect = lower value): 0.914 | normalized growth (locus YLL026W, stronger effect = lower value): 0.997 | normalized growth (locus YLL041C, strain sdh2, stronger effect = lower value): 0.989 | normalized growth (locus YLR027C, strain aat2, stronger effect = lower value): 0.982 | normalized growth (locus YLR039C, strain RIC1, stronger effect = lower value): 1.04 | normalized growth (locus YLR058C, strain SHM2, stronger effect = lower value): 1.02 | normalized growth (locus YLR102C, strain apc9, stronger effect = lower value): 1.02 | normalized growth (locus YLR113W, strain HOG1, stronger effect = lower value): 1.01 | normalized growth (locus YLR221C, strain rsa3, stronger effect = lower value): 0.961 | normalized growth (locus YLR258W, strain gsy2, stronger effect = lower value): 0.973 | normalized growth (locus YLR262C, strain YPT6 (second series), stronger effect = lower value): 0.701 (active) | normalized growth (locus YLR262C, strain YPT6, stronger effect = lower value): 1.06 | normalized growth (locus YLR268W, strain sec22, stronger effect = lower value): 1.03 | normalized growth (locus YLR320W, strain mms22, stronger effect = lower value): 0.894 | normalized growth (locus YLR330W, strain CHS5, stronger effect = lower value): 0.994 | normalized growth (locus YLR342W, strain FKS1 (second series), stronger effect = lower value): 0.963 | normalized growth (locus YLR342W, strain FKS1, stronger effect = lower value): 0.981 | normalized growth (locus YLR357W, strain rsc2, stronger effect = lower value): 0.953 | normalized growth (locus YLR370C, strain arc18, stronger effect = lower value): 0.963 | normalized growth (locus YLR371W, strain rom2, stronger effect = lower value): 1.02 | normalized growth (locus YLR384C, strain iki3, stronger effect = lower value): 0.983 | normalized growth (locus YLR418C, strain cdc73, stronger effect = lower value): 0.988 | normalized growth (locus YML016C, strain PPZ1, stronger effect = lower value): 1.01 | normalized growth (locus YML032C, strain rad52, stronger effect = lower value): 1.01 | normalized growth (locus YML120C, strain ndi1, stronger effect = lower value): 0.943 | normalized growth (locus YML124C, strain tub3, stronger effect = lower value): 1.02 | normalized growth (locus YMR058W, strain fet3, stronger effect = lower value): 0.97 | normalized growth (locus YMR078C, strain ctf18, stronger effect = lower value): 1.03 | normalized growth (locus YMR125W, strain sto1, stronger effect = lower value): 0.96 | normalized growth (locus YMR129W, stronger effect = lower value): 0.984 | normalized growth (locus YMR205C, strain PFK2, stronger effect = lower value): 0.952 | normalized growth (locus YMR223W, strain ubp8, stronger effect = lower value): 1.02 | normalized growth (locus YMR231W, strain pep5, stronger effect = lower value): 0.99 | normalized growth (locus YMR307W, strain GAS1, stronger effect = lower value): 1.06 | normalized growth (locus YNL067W, strain RPL9B, stronger effect = lower value): 1.02 | normalized growth (locus YNL071W, strain lat1, stronger effect = lower value): 0.973 | normalized growth (locus YNL153C, strain GIM3, stronger effect = lower value): 1 | normalized growth (locus YNL183C, strain NPR1, stronger effect = lower value): 0.957 | normalized growth (locus YNL209W, strain ssb2, stronger effect = lower value): 0.975 | normalized growth (locus YNL233W, strain BNI4, stronger effect = lower value): 1.03 | normalized growth (locus YNL248C, strain rpa49, stronger effect = lower value): 0.951 | normalized growth (locus YNL250W, strain rad50, stronger effect = lower value): 1.02 | normalized growth (locus YNL271C, strain bni1, stronger effect = lower value): 1.04 | normalized growth (locus YNL298W, strain CLA4, stronger effect = lower value): 1.03 | normalized growth (locus YNL307C, strain MCK1, stronger effect = lower value): 1.04 | normalized growth (locus YNL322C, strain KRE1 (second series), stronger effect = lower value): 0.992 | normalized growth (locus YNR049C, strain mso1, stronger effect = lower value): 0.977 | normalized growth (locus YNR052C, strain pop2, stronger effect = lower value): 1.03 | normalized growth (locus YOL006C, strain TOP1, stronger effect = lower value): 0.909 | normalized growth (locus YOL012C, strain htz1): 0.929 | normalized growth (locus YOL147C, strain pex11, stronger effect = lower value): 1.03 | normalized growth (locus YOR001W, strain rrp6, stronger effect = lower value): 0.982 | normalized growth (locus YOR061W, strain CKA2, stronger effect = lower value): 1.01 | normalized growth (locus YOR069W, strain VPS5, stronger effect = lower value): 1.01 | normalized growth (locus YOR070C, strain gyp1, stronger effect = lower value): 0.979 | normalized growth (locus YOR080W, strain dia2, stronger effect = lower value): 0.984 | normalized growth (locus YOR083W, strain WHI5, stronger effect = lower value): 0.93 | normalized growth (locus YOR106W, strain vam3, stronger effect = lower value): 0.961 | normalized growth (locus YOR136W, strain idh2, stronger effect = lower value): 1.03 | normalized growth (locus YOR144C, strain elg1, stronger effect = lower value): 1.03 | normalized growth (locus YOR184W, strain ser1, stronger effect = lower value): 1.05 | normalized growth (locus YOR231W, strain MKK1, stronger effect = lower value): 1.01 | normalized growth (locus YOR265W, strain rbl2, stronger effect = lower value): 1 | normalized growth (locus YOR270C, strain vph1, stronger effect = lower value): 0.885 | normalized growth (locus YOR290C, strain snf2, stronger effect = lower value): 0.919 | normalized growth (locus YOR316C, strain cot1, stronger effect = lower value): 1.03 | normalized growth (locus YPL051W, strain arl3, stronger effect = lower value): 0.93 | normalized growth (locus YPL078C, strain atp4, stronger effect = lower value): 0.932 | normalized growth (locus YPL106C, strain sse1, stronger effect = lower value): 0.947 | normalized growth (locus YPL240C, strain hsp82, stronger effect = lower value): 0.996 | normalized growth (locus YPL241C, strain CIN2, stronger effect = lower value): 1 | normalized growth (locus YPL256C, strain CLN2, stronger effect = lower value): 1.01 | normalized growth (locus YPR119W, strain clb2, stronger effect = lower value): 1.03 | normalized growth (locus YPR141C, strain kar3, stronger effect = lower value): 1.04 | normalized growth (locus YPR163C, strain tif3, stronger effect = lower value): 1.05 | normalized growth (locus YPR167C, strain met16, stronger effect = lower value): 1.03 | normalized growth (strain wtn01, stronger effect = lower value): 1.04
